HEK293 cAMP cs: raises cAMP in parental HEK293 cells, TSHR agonist counter-screen. 2.5% of 73,000 active. AID 938. parental HEK293 CNG cAMP sensor, membrane potential fluorescence. Potency, µM (titrated, usually from 57.1 µM), inactives show at the highest dose activation, hits mostly activators; also: % of control where 0% means no effect; nearly all actives have a fitted effect of over 55% in size
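Parental HEK 293 cells stably expressing a cAMP-gated CNG channel were loaded with membrane potential dye containing 100 uM RO 20-1724 for 60 min. Compound added for 30 min; depolarization read as fluorescence intensity at 590 nm.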
TSHR agonist: activates the human thyroid stimulating hormone receptor; P16473; HEK293-CNG-TSHR cells (CNG channel as cAMP sensor), membrane potential dye, cAMP; Potency, µM (highest dose often 57.1 µM), inactives show at the top dose activation, hits mostly activators; AID 926; 0.48% of 73,000 active; active = well fitted activation curve with a large enough effect in the main read-out, with a control signal flat, not every such curve was filed as active; inconclusive = small, poorly fitted or top-dose-only effect, or a change in a side signal; inactive = no such curve, though single readings can be large or run the other way; % of control where 0% means no effect;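 also: the control signal comes from parental cells without the receptor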
Target sequence (P16473 whole entry, looked up): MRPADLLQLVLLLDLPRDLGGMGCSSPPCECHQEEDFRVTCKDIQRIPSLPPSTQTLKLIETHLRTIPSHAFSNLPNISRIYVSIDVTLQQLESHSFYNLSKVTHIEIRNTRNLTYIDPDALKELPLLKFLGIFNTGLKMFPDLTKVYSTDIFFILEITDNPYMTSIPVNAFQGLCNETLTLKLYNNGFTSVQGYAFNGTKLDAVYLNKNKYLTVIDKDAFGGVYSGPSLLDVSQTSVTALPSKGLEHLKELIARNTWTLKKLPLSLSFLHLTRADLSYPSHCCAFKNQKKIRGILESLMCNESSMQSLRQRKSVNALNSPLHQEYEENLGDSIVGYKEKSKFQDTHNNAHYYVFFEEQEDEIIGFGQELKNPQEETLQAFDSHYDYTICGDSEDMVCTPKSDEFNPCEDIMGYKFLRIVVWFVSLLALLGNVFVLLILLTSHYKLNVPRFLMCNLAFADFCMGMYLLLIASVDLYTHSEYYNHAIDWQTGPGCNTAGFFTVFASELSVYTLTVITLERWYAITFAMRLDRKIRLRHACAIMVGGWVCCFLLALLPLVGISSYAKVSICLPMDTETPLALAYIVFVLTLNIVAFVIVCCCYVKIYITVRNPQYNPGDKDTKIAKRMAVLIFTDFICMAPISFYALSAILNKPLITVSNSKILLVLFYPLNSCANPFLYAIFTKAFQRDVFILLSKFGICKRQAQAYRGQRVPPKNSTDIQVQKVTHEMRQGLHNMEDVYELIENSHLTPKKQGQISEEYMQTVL
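cAMP rise detected as CNG-channel membrane depolarization by fluorescent dye (emission 590 nm), 30 min after compound, following 60 min dye loading containing 100 uM RO 20-1724 at room temperature. Cells: TSHR/CNG HEK 293, with parental CNG HEK 293 as control.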
CRE-bla Fsk: modulators of forskolin-stimulated CRE signaling in CHO cells. Potency, µM (highest dose often 38.2 µM), for inactives: at the top dose activity change, negative = inhibition, hits mostly activators. CHO CRE-bla reporter (cAMP response element driving beta-lactamase), forskolin EC10, beta-lactamase ratio. 2.5% of 71,000 active; active = well fitted activation curve with a large enough effect in the signal ratio, with a control signal flat, not every such curve was filed as active; inconclusive = small, poorly fitted or top-dose-only effect, or effect the other way, or a change in a side signal; the % refers to the signal ratio; also: % of control where 0% means no effect
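CRE-bla CHO reporter cells treated with compound titration plus EC10 NKH 477 (water-soluble forskolin), incubated 3 h at 37 °C; CCF4 loading 2 h at room temperature, 460/530 nm emission ratio read, AC50 values derived for positive or negative modulators.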
IkB sig inh: suppresses IkB signaling in ABC-DLBCL reporter cells; AID 445; 0.04% of 110,000 active; ABC-DLBCL IkBa-CBG/CBR dual luciferase ratio, 4 h; response scale: scaled: untreated 0%, proteasome inhibitor 100%; Potency, µM (doses to about 57.1 µM), inactives show at the highest dose IkBa stabilization activation; active = well fitted curve in the direction sought with a large enough effect in the signal ratio, not every such curve was filed as active; inconclusive = small, poorly fitted or top-dose-only effect, or a change in a side signal; the % refers to the signal ratio;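 also: the direction sought is a rising ratio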
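Luminescence ratio of IκBα-fused green versus native red beetle luciferase in OCI-Ly3 cells, 4 h post-doxycycline with compound; red signal alone, scaled from basal (0%) to zero light (-100%), flagged nonspecific or cytotoxic effects.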
ERK AVP inh: blocks ERK signaling stimulated by vasopressin; HEK293-V1b, vasopressin-stimulated pERK AlphaScreen; Potency, µM (titrated, usually from 57.5 µM), without a hit: at the highest dose activity, negative = inhibition, most hits filed as inhibitors; 0.99% of 72,000 active; also: % is scaled to controls: 0 for no effect and ±100 for the full control effect; nearly all actives have a fitted effect of over 55% in size
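qHTS, compounds titrated on V1b-expressing HEK293 cells. Preincubation 30 min at 37C, vasopressin 25 nM for 5 min, lysis 10 min, bead incubation 5 hr at room temperature.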
An asterisk follows results filed as active; ? = inconclusive; · = no result shown; [ ] = remark or other dose. Only some compounds are listed: those with a hit (about 3.6% of all), similar ones and a draw of the others. Unless noted, calls follow the shape of the dose curve; as a rule, active = well fitted curve in the direction sought with a large enough effect; inconclusive = small, poorly fitted or top-dose-only effect, or another doubt; inactive = no such curve, though single readings can be large; an effect the other way counts as inactive or inconclusive. Potency is read from the fitted curve at half-maximal effect.

SMILES	HEK293 cAMP cs	TSHR agonist	CRE-bla Fsk	IkB sig inh	ERK AVP inh
Cn1c(=O)c2c(nc(CN3CCCCC3)n2Cc2c(F)cccc2Cl)n(C)c1=O	?	?	13µM*	0%	·
COCCNC(=O)CN(C(=O)Cn1nnc2ccccc21)c1ccccc1	-3%	0%	-1%	-1%	-12%
COCC(=O)NCc1ccc2c(c1)OCO2	13%	-6%	-5%	1%	-10%
c1ccc(Cn2nnnc2CN2CCN(c3ncccn3)CC2)cc1	3%	1%	2%	-1%	-5%
Cc1cccn2c(=O)c3cc(C(=O)NCc4cccnc4)c(=N)n(C(C)C)c3nc12	-37%	?	13µM*	2%	-9%
O=S(=O)(NC(=NC1CCCC1)C(F)(F)F)c1ccccc1	11%	8%	3%	1%	1%
Cc1nn(CC(=O)NCc2ccccc2Cl)c(=O)c2cccn12	·	·	·	-2%	·
CCOC(=O)c1[nH]c(C)c(C(=O)Nc2cc(OC)ccc2OC)c1C	14%	5%[11.4 µM]	10µM*	1%	-15%
CCCn1c(SCC(=O)Nc2nc(C)c(C(=O)OC)s2)nnc1C(C)C	?	?	22%	-1%	7%
Cc1nc(SCC(=O)N2CCN(C(=O)c3ccco3)CC2)c2c(C)c(C)sc2n1	?	?	2µM*	0%	11%
Cc1ccc(N2CCN(C(=O)c3cccn4c(=O)c5ccc(Cl)cc5nc34)CC2C)cc1 (stereo unspecified)	·	·	·	2%	·
COc1cccc(NC(=O)N(Cc2c[nH]c3ccccc23)C2CCCCCC2)c1	·	·	·	0%	·
CC(C)C1N=C2c3ccccc3N=C(SCc3cc(=O)n4cc(Cl)ccc4n3)N2C1=O (stereo unspecified)	15%	21%	1.3µM*	-2%	-3%
Cc1cc(C)n(-c2nc3ccccc3nc2N2CCN(C(=O)c3ccc(F)cc3)CC2)n1	8%	19%	?	0%	0%
O=C(CSc1cccc2cccnc12)N1CCCC1	0%	·	-20%	4µM*	-13%
CSc1nnc2c(n1)OC(c1cccn1C)N(C(C)=O)c1ccccc1-2 (stereo unspecified)	16µM*	?	-2%	6%	6%
CCNc1ncc2nc(-c3cccs3)c(=O)n(-c3ccccc3)c2n1	?	?	?	-2%[11.4 µM]	-19%
CCOC(=O)NCc1ccc2c(c1)cc(C)n2C	7%	1%	1%	-1%	28%
Cc1ccc(-c2nn3c(C)nnc3s2)cc1NCc1c(F)cccc1Cl	?	?	?	4%	-2%
O=C1c2ccccc2CCC1C(O)c1ccccn1 (stereo unspecified)	6%	-1%[11.4 µM]	-5%	0%	-21%
Cc1ccc(-n2c(-c3ccco3)nc3c(cnn3-c3ccccc3Cl)c2=O)cc1	·	·	·	-4%	·
O=C(O)c1ccc(S(=O)(=O)c2ccc3c(c2)C(=O)N(Cc2ccco2)C3=O)cc1	17%	32µM*	-5%	2%	-22%
Cc1cccc(-n2nnnc2SCn2nnc3ccccc3c2=O)c1	25µM*	?	4%	2%	5%
Cc1cc(Br)ccc1OCC(=O)N(Cc1nc(-c2ccccc2)no1)C(C)C	10µM*	?	?	?	3%
COc1ccccc1-c1cc(C(=O)Nc2cc(C)n(Cc3ccc(Cl)cc3)n2)no1	3.2µM*	?	9%	?	-6%
SMILES	HEK293 cAMP cs	TSHR agonist	CRE-bla Fsk	IkB sig inh	ERK AVP inh
O=C(c1noc2c1CCc1ccccc1-2)N1CCOCC1	-1%	-7%	-6%	-1%	19%
CCOc1ccc(Cc2nccc3cc(OCC)c(OCC)cc23)cc1OCC	?	?	1.3µM*	2%[25.6 µM]	?
CCOC(=O)C1=C(C)NC(=O)NC1/C(C)=C/c1ccccc1 (stereo unspecified)	9%	6%	7%	0%	32µM*
COc1cc2c(cc1OC)-c1cc(=Nc3c(C)cc(C)cc3C)n(C)c(=O)n1CC2	?	?	2.5µM*	-2%	6.3µM*
O=C(Cn1c(NCCO)nc2ccccc21)c1cccs1	5%	-1%	-8%	0%	-6%
Cc1nc2cc(-c3cccc(Cl)c3)nn2c(N2CCN(C(=O)c3ccco3)CC2)c1C	10%	8%	-5%	0%	6%
Cc1cc(NC(=O)CC2CCCC2)n(-c2nc3ccccc3[nH]2)n1	25µM*	?	?	?	-11%
COc1ccc(-n2c(C)cc(C(=O)Cn3c(NCCO)nc4ccccc43)c2C)cc1	21%	11%	-10%	?	10µM*
CCOC(=O)c1c(C)oc2ccc(O)c(CN3CCCCC3)c12	16µM*	?	?	-3%	-24%
CN(C)c1ccc(-c2cncnc2NCc2cccs2)cc1	-3%	25%	14%	-1%[11.4 µM]	?
COC(=O)[C@@]1(Cc2ccc(OC)cc2)[C@H]2c3cc(C(=O)N4CCCC4)n(Cc4cc(F)cc5c4OCOC5)c3C[C@H]2CN1C(=O)c1ccccc1	4µM*	?	0%	·	-4%
CCc1ccccc1NC(=O)c1cc2sccc2n1C	32µM*	?	3%	0%	?
CCCCCCn1c(SCCC)nc2c1c(=O)[nH]c(=O)n2C	29%	13%	16%	0%	?
Cc1ccc(CCNC(=O)NCc2noc3ccccc23)cc1	·	·	·	1%	·
CN1CCCN=C1/C=C\c1cccs1	-1%[25.6 µM]	-4%[25.6 µM]	-4%[17.1 µM]	1%[25.6 µM]	17%[25.7 µM]
COc1cccc(-n2nnc3c(=O)n(Cc4ccccc4F)cnc32)c1	25µM*	?	13µM*	-1%	-22%
COC(=O)c1ccccc1Nc1cc(C)nc2nc(C)nn12	6%	6%	13µM*	-4%	-17%
Cn1c(=O)c2c(nc(CN3CCc4ccccc4C3)n2CCc2ccccc2)n(C)c1=O	5µM*	?	3%	-1%	3%
O=c1/c(=C\c2ccc3c(c2)OCO3)sc2n1CCCN=2	24%	5%	2%	?	10µM*
N#Cc1nc(COc2ccc(Cl)cc2)oc1NCc1ccc2c(c1)OCO2	10µM*	?	12%	?	5%
c1ccc(-c2cc(-c3cc(-c4ccccn4)[nH]n3)n[nH]2)nc1	-6%[11.4 µM]	-3%[11.4 µM]	3%[7.6 µM]	3%[11.4 µM]	1%[11.5 µM]
Cc1ccc2sc(N3CCN(C(=O)CCS(=O)(=O)c4ccc(Cl)cc4)CC3)nc2c1C	·	·	·	-2%	·

Source: PubChem (National Center for Advancing Translational Sciences (NCATS))
